# In PubChem BioAssay AID2563 (Broad Institute, 2010):
# In all, about 290,000 compounds went through this assay and about 800 (0.28%) were called active.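 Rule for the calls: active = fall in fluorescence gain of 50% or more versus controls, with final raw signal at or below 3038400; inconclusive = same 50% fall but final raw signal above 3038400; inactive = fall in fluorescence gain under 50%.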 Only a selection was taken, and actives are over-represented in it overall.
# Biological target: CAAX prenyl protease 2 (Saccharomyces cerevisiae (strain ATCC 204508 / S288c)) (UniProt Q03530)
# Sequence (Q03530 whole entry, looked up): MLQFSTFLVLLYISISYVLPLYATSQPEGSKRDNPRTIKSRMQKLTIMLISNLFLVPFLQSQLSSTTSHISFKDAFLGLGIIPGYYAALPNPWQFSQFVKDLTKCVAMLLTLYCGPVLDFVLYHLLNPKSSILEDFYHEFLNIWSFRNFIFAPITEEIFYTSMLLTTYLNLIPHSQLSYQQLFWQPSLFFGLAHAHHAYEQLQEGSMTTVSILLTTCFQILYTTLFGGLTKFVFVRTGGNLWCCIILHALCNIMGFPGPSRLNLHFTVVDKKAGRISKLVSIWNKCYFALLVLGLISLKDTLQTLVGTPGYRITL
# Test: blockers of Rce1 CaaX peptide cleavage – biochemical, fluorescence, cell-free homogeneous, primary screen (AID 2563)
# Conditions: yeast membranes, quenched prenylated peptide cleavage fluorescence
row,SMILES,outcome
1,CCN(CC)c1ccc(S(=O)(=O)N2CCCCC2)cc1NC(=O)C1=COCCO1,inactive
2,CCCCn1c(N)c(N(CC(C)C)C(=O)c2cnc(C)cn2)c(=O)[nH]c1=O,inactive
3,Cc1cccc(N(Cc2ccccc2)C(=O)c2cc(S(=O)(=O)N3CCOCC3)ccc2F)c1,inactive
4,Cc1ccc(C)c(NC(=O)COC(=O)Cn2c(C)csc2=O)c1,inactive
5,COc1ccc(-c2ccc3nnc(SCC(=O)Nc4ccc(NC(C)=O)cc4)n3n2)cc1,inactive
6,COc1ccc(C2CC(c3ccc([N+](=O)[O-])cc3)=NN2C(C)=O)cc1 (stereo unspecified),inactive
7,COc1ccc(C2=NN(C(=O)c3cccnc3)C(c3ccccc3)C2)cc1 (stereo unspecified),inactive
8,COc1ccc(C2CC(c3ccccc3)=NN2C(=O)c2ccc(Cl)c([N+](=O)[O-])c2)cc1 (stereo unspecified),active
9,COc1ccc(S(=O)(=O)NCC(c2ccco2)N2CCOCC2)cc1 (stereo unspecified),inactive
10,CCn1cc(C(=O)NCCO)c(=O)c2cc(F)c(N3CCN(C)CC3)cc21,active
11,CN1CCN(c2cc3c(cc2F)c(=O)c(C(=O)O)cn3CCF)CC1,inactive
12,CCCCNC(=O)c1cn(CC)c2cc(N3CCN(C(=O)c4ccco4)CC3)c(F)cc2c1=O,inactive
13,COc1ccc(NC(=O)CSc2nnc(Cc3ccccc3)c(=O)n2N)cc1,inactive
14,Cc1cc(C)c(S(=O)(=O)NCC(c2ccc3c(c2)OCO3)N2CCOCC2)c(C)c1 (stereo unspecified),inactive
15,COc1ccccc1N(C)S(=O)(=O)c1ccc(Cl)c(C(=O)Nc2ccncc2)c1,inactive
16,COCCNc1nc(N)c([N+](=O)[O-])c(NCCO)n1,inactive
17,Nc1nc(NCC(=O)O)nc(N2CCCCCC2)c1[N+](=O)[O-],inactive
18,COCCNc1nc(N)c([N+](=O)[O-])c(N2CCCCCC2)n1,active
19,O=C(NCC1(N2CCCCC2)CCCCC1)c1ccc(NS(=O)(=O)c2ccc(F)cc2)cc1,inactive
20,COc1ccc2oc(C(=O)N(CC(C)C)C3CCS(=O)(=O)C3)c(C)c2c1 (stereo unspecified),inactive
21,COc1ccc(S(=O)(=O)N2CCCCCC2)cc1C(=O)N(C)Cc1cccc(OC)c1OC,inactive
22,Cc1noc(C)c1CSCC(=O)Nc1ccc(Br)cc1Cl,inactive
23,COC(C/C=C/C(=O)[C@@H](C)OCc1ccccc1)OC,inactive
24,COC(C[C@@H]1O[C@@H]1C(=O)[C@@H](C)OCc1ccccc1)OC,active
25,COC(C[C@@H]1O[C@@H]1C(=O)[C@H](C)OCc1ccccc1)OC,inactive
26,COc1ccc(/C=N/NC(=O)c2cc(-c3cccc(C)c3)nc3ccccc23)cc1O,inactive

row,SMILES,outcome
1,CCOC(=O)C1CCN(C(=O)COC(=O)C2CCN(S(=O)(=O)c3ccc4c(c3)OCCO4)CC2)CC1,inactive
2,O=C(c1cc(-c2ccc(Cl)s2)nc2ccccc12)N1CCOCC1,inactive
3,CN(C(=O)COC(=O)c1cc(-c2ccco2)nc2ccccc12)C1CCS(=O)(=O)C1 (stereo unspecified),inactive
4,O=C(Nc1cccc(F)c1)c1cc(-c2ccco2)nc2ccccc12,inactive
5,Cc1cc(C)c2nc(-c3ccco3)cc(C(=O)O)c2c1,active
6,CC(C)C(=O)NC(=S)Nc1ccccc1F,inactive
7,CC(C)C(=O)Nc1cccc(NC(=S)NC(=O)C(c2ccccc2)c2ccccc2)c1,active
8,CCCCC(=O)NNC(=S)NC(=O)C(c1ccccc1)c1ccccc1,inactive
9,CS(=O)(=O)c1ccc(C(=O)OCC(=O)NNC(=O)COc2ccc(Cl)cc2)cc1,inactive
10,CCC(=O)c1ccc(OCC(=O)OCC(=O)NC2CCCCCC2)cc1,inactive
11,Cc1nc2ccccn2c(=O)c1NC(=O)c1cccs1,inactive
12,COc1ccccc1C(=O)NNC(=O)c1ccc(NC(=O)c2ccccc2)cc1,active
13,COc1ccccc1C(=O)Nc1ccccc1C(=O)Nc1ccccc1,inactive
14,COc1ccccc1C(=O)Nc1ccc(Nc2ccccc2)cc1,inactive
15,Cc1nc2ccccc2c(=O)n1-c1ccc(F)c(NC(=O)c2cccs2)c1,inactive
16,Cc1cc(C)c(S(=O)(=O)N2CCCC2CNC(=O)c2ccc3c(c2)OCO3)c(C)c1 (stereo unspecified),inactive
17,COC(=O)N/N=C/c1c[n+]([O-])c2ccccc2[n+]1[O-],inactive
18,NS(=O)(=O)c1cc(C(=O)OCC(=O)NNC(=O)c2ccccc2)ccc1Cl,inactive
19,CCN(CC(=O)Nc1ccccc1C(F)(F)F)C(=O)CSCc1c(C)noc1C,inactive
20,COc1ccc2nc(N3CCN(C(=O)c4ccc([N+](=O)[O-])o4)CC3)sc2c1,inactive
21,CC(=O)c1ccc(S(=O)(=O)Nc2ccc(-c3ccc4nncn4n3)cc2)cc1,inactive
22,COC(=O)C1CCN(C(=O)NC2CC(=O)N(c3ccc4c(c3)OCCO4)C2)CC1 (stereo unspecified),inactive
23,O=C(CN1CCN(c2ccccn2)CC1)Nc1ccc(Br)cc1,inactive
24,Cc1cc(Br)ccc1NC(=O)c1cnc(N2CCN(c3ccccn3)CC2)c2ccccc12,active
25,Cc1cc(Br)ccc1NC(=O)c1sc2ncn(CC(=O)N3CCN(c4ccccn4)CC3)c(=O)c2c1C,inactive
